According to PubChem BioAssay:

What follows are molecules tested against Dickkopf-related protein 1 (Homo sapiens) (UniProt O94907) (assay: small molecules binding DKK1 protein – biochemical, small-molecule microarray, 635 nm fluorescence scan, primary screen (AID 1106;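 further: score merges emission near 667 nm with signal to noise over three replicate slides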)). Settings: higher = more signal.
Chain of Dickkopf-related protein 1 (Homo sapiens) (O94907 whole entry, looked up): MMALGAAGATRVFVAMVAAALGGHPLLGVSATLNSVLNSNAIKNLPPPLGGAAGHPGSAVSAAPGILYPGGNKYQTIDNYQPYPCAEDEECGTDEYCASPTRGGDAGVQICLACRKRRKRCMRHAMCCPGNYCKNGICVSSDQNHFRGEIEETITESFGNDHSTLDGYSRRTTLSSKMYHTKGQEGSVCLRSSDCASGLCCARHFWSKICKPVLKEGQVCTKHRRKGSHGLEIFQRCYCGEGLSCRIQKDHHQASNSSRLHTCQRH

| SMILES | composite z-score |
| --- | --- |
| O=C1O[C@@H](c2ccccc2)[C@@H](c2ccccc2)N2[C@@H](c3ccccc3OCCO)[C@]3(C(=O)Nc4ccccc43)[C@@H](C(=O)Nc3nc4ccccc4s3)[C@H]12 | 0.287 |
| O=C1NC(=O)C2C1C=CC(C(O)c1cc(C(F)(F)F)cc(C(F)(F)F)c1)N2Nc1ccccn1 (stereo not given) | 0.0665 |
| O=C(N1CCCCC1)[C@]1(Cc2ccccc2)N=C(c2ccc(OCCCO)cc2)O[C@@H]1c1ccccc1 | -0.474 |
| CC(C)c1ccc(NN2C(C(O)c3ccc(B(O)O)cc3)C=CC3C(=O)N(c4ccccc4)C(=O)C32)cc1 (stereo not given) | -0.381 |
| NC(=O)NCC#Cc1ccc2c(c1)[C@]1(C(=O)N2)[C@H](c2ccc(O)cc2)N2[C@H](c3ccccc3)[C@H](c3ccccc3)OC(=O)[C@H]2[C@@H]1C(=O)O | -1.22 |
| Cc1ccccc1C(O)C1C=CC2C(=O)N(c3ccccc3)C(=O)C2N1Nc1ccc(C(C)C)cc1 (stereo not given) | -0.372 |
| COc1ccc(CCNC(=O)[C@@H]2c3ccccc3C(=O)N(Cc3ccccc3Cl)[C@H]2c2ccc(CO)cc2)cc1 | 0.0477 |
| O=C(NC1CC1)[C@@H]1c2ccccc2C(=O)N(Cc2ccccc2Cl)[C@H]1c1ccc(CO)cc1 | 0.63 |
| Cc1nc2cc(Br)ccc2c(=O)o1 | 0.436 |
| CCN(CC)c1ccc(N2CC=CC34O[C@@H]5C=CCCOC(=O)C5[C@H]3C(=O)N(CCCCCCO)[C@@H]4C2=O)cc1 (stereo not given in full) | -0.555 |
